Assay [1] in a line: CCTE_Deisenroth_AIME_384WELL_CTox_Inactive: Cytotoxicity Assessment (CTOX) in CCTE's 384-well Estrogen Receptor Transactivation Assay without AIME metabolic competence (metabolism negative), Deisenroth Lab (AID 2284039; active = hit-call score of the fitted dose curve at least 0.9, where 1 is the maximum;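 note: cell viability via live-cell protease substrate cleaved to fluorescent probe; loss of fluorescence signal means loss of viability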). The method in brief: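 Fluorescent protease-substrate viability readout after 24 h exposure of VM7Luc4E2 cells to conditioned medium. Chemicals (0.002–200 uM) first sat 2 h over alginate-water beads, no S9. Data fitted bidirectionally, loss of signal meaning viability loss.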

The nature of assay [2]: CCTE_Shafer_MEA_dev_active_electrodes_number: CCTE's Neural Network Formation Assay for Number of Active Electrodes, Shafer Lab (AID 2284040; active = hit-call score of the fitted dose curve at least 0.9, where 1 is the maximum;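 for AC50: potency for loss of active electrodes versus DMSO so lower counts are hits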). The method in brief: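 Counts electrodes per well firing at least 5 spikes/min, recorded on days 5, 7, 9 and 12 in rat cortical cultures dosed continuously from plating (treatment refreshed DIV 5, 9). Value is the area under the curve over recordings, fitted downward relative to DMSO.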

Assay [3] concerns the target Estrogen receptor (Homo sapiens) (UniProt P03372). As to the kind of experiment: CCTE_Deisenroth_AIME_384WELL_LUC_Shift: CCTE's 384-well Estrogen Receptor Transactivation Assay with AIME metabolic competence data shift (ERTA luciferase; difference in metabolism positive and negative), Deisenroth Lab (AID 2284041).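 Note: shift is response with S9 minus without S9 so positive means metabolism raised ER signal.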 The essentials: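 Test chemicals (0.002–200 uM, 10-point) were pre-incubated 2 h with alginate microspheres containing phenobarbital/beta-naphthoflavone-induced male Sprague Dawley rat liver S9 or water, then medium was transferred to VM7Luc4E2 cells for 24 h luciferase readout; shift = S9-positive minus S9-negative normalized response.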

The nature of assay [4]: CCTE_Shafer_MEA_dev_burst_rate: CCTE's Neural Network Formation Assay for Burst Rate, Shafer Lab (AID 2284042). The method in brief: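 Exposure ran continuously over 12 days of network development in rat cortical cultures, with compound refreshed during full media changes on DIV 5 and 9. Single-electrode bursts per recording time, well-mean over active electrodes, trapezoidal AUC across days 5–12, fitted downward relative to DMSO.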

The nature of assay [5]: CCTE_Shafer_MEA_dev_bursting_electrodes_number: CCTE's Neural Network Formation Assay for Number of Bursting Electrodes, Shafer Lab (AID 2284043; active = hit-call score of the fitted dose curve at least 0.9, where 1 is the maximum;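 for AC50: potency is for loss of bursting electrodes relative to DMSO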). The method in brief:
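Number of electrodes reaching ≥1 burst every 2 min was recorded at DIV 5, 7, 9 and 12 and collapsed as trapezoidal area under the curve. Cultures were rat cortical neurons on MEA plates, dosed continuously from plating with medium and treatment refreshed on DIV 5 and 9.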

Assay [6] is described as follows: CCTE_Shafer_MEA_dev_per_burst_interspike_interval: CCTE's Neural Network Formation Assay for Burst Interspike Interval, Shafer Lab (AID 2284044).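 Note: mean spike spacing inside bursts as AUC over recordings on days 5 7 9 12.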 The method in brief:
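Primary rat cortical neurons on 48-well MEA plates, exposed from day 0 through day 12, treatment renewed at DIV 5 and 9. Within-burst interspike interval recorded days 5, 7, 9, 12, well-averaged, summarised as AUC; negative fit versus DMSO.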

A short description of assay [7]: CCTE_Shafer_MEA_dev_interburst_interval_mean: CCTE's Neural Network Formation Assay for Mean Interburst Interval, Shafer Lab (AID 2284046).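 Note: well-mean interburst interval of bursting electrodes as AUC over four recording days; curve fitted for decrease in interburst interval relative to DMSO.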 The method in brief:
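Primary rat cortical neurons on PEI-coated 48-well MEA plates (laminin added with cells at plating) (16 electrodes/well), exposed from plating day 0 with renewal at DIV 5 and 9. Mean inter-burst interval averaged over bursting electrodes, AUC across days 5, 7, 9, 12; DMSO baseline.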

Assay [8] can be described thus: CCTE_Shafer_MEA_dev_network_spike_number: CCTE's Neural Network Formation Assay for Number of Network Spikes, Shafer Lab (AID 2284048).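 Note: synchronized bursts across electrodes counted on days 5 7 9 12 and integrated as AUC.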 The essentials: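 Number of network spikes (coordinated firing across electrodes) recorded on days 5, 7, 9 and 12 and summarised as area under the curve. Rat cortical cultures on MEA, continuous compound exposure with full medium/treatment exchange at DIV 5 and 9.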

Assay [9] can be described thus: CCTE_Shafer_MEA_dev_spike_duration_mean: CCTE's Neural Network Formation Assay for Mean Spike Duration, Shafer Lab (AID 2284051).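 For AC50: potency for a decrease in mean network spike duration versus DMSO.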 The method in brief: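 Spontaneous activity was recorded on days 5, 7, 9 and 12 from rat cortical cultures grown on microelectrode arrays and dosed continuously from day 0, with media and compound renewed after the DIV 5 and 9 recordings. Network-spike duration was collapsed by area under the curve.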

Assay [10] is described as follows: CCTE_Shafer_MEA_dev_network_spike_duration_std: CCTE's Neural Network Formation Assay for Standard Deviation of Network Spike Duration, Shafer Lab (AID 2284052).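 Note: hits are decreases in network spike duration SD versus DMSO vehicle.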 The method in brief:
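Network spike duration variability was collapsed across recordings on days 5, 7, 9 and 12 by trapezoidal area-under-curve and fitted downward against DMSO. Cultures were rat cortical neurons on PEI-coated MEA plates, dosed continuously from plating, refed with compound DIV 5/9.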

Assay [11] can be described thus: CCTE_Shafer_MEA_dev_per_network_spike_spike_number_mean: CCTE's Neural Network Formation Assay for Mean Number of Spikes in a Network Spike, Shafer Lab (AID 2284053). The method in brief:
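Mean spike count within each network spike, taken in a 0.05 s window at its peak, was recorded on days 5, 7, 9 and 12 and integrated as trapezoidal area under the curve. Rat cortical cultures on MEA plates received continuous compound from day 0, refreshed at medium changes on DIV 5 and 9.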

The nature of assay [12]: CCTE_Shafer_MEA_acute_AB: CCTE's Alamar Blue Assay for Cytotoxicity in the Neural Acute Assay, Shafer Lab (AID 2284069; active = hit-call score of the fitted dose curve at least 0.9, where 1 is the maximum;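 note: active compounds lower the viability signal compared with DMSO wells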). The essentials: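 Resazurin reduction (CellTiter Blue, 1:6 in fresh medium) read at ex 544/em 590 nm marks viability loss relative to DMSO. Cells: primary rat cortical neuron networks on microelectrode arrays, treated after baseline recording at 13 or 15 days in vitro.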
(The colour change of resazurin is a common sign of viable cells or microbes.)

Assay [13] is described as follows: CCTE_Shafer_MEA_dev_mutual_information_norm: CCTE's Neural Network Formation Assay for Mutual Information Normalization, Shafer Lab (AID 2284091). The essentials: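 Shared information across electrodes, tracked on days 5, 7, 9 and 12 of network development and collapsed as trapezoidal area under the curve. Rat cortical cultures were treated continuously from plating, with treatment renewed at feeds on DIV 5 and 9; DMSO baseline, negative-direction fit.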

Assay [14] is described as follows: CCTE_Shafer_MEA_dev_correlation_coefficient_mean: CCTE's Neural Network Formation Assay for Mean Correlation Coefficient, Shafer Lab (AID 2284093).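 For AC50: well mean pairwise spike train correlation integrated as AUC over recording days 5 to 12; potency fitted for loss of correlation relative to DMSO vehicle wells.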 The essentials:
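Primary rat cortical neurons on PEI-coated 48-well MEA plates (16 electrodes/well) were exposed from plating day 0 through DIV12, with compound renewed at DIV5 and 9. Pairwise spike correlations were averaged per well; trapezoidal AUC across DIV5, 7, 9, 12.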

Assay [15] in a line: CCTE_Shafer_MEA_acute_LDH: CCTE's Lactate Dehydrogenase Assay for Cytotoxicity in the Neural Acute Assay, Shafer Lab (AID 2284086; active = hit-call score of the fitted dose curve at least 0.9, where 1 is the maximum;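 note: active means LDH release rises above DMSO vehicle level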). The method in brief: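 Medium collected from MEA wells of primary rat cortical cultures (DIV 13 or 15) immediately after 40 min chemical exposure is assayed spectrophotometrically for lactate dehydrogenase activity. Endpoint fitted in positive direction versus DMSO.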

The nature of assay [16]: CCTE_Shafer_MEA_dev_AB: CCTE's Alamar Blue Assay for Cytotoxicity in the Neural Network Formation Assay, Shafer Lab (AID 2284083; active = hit-call score of the fitted dose curve at least 0.9, where 1 is the maximum;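 note: resazurin reduction fluorescence as viability of cultured neurons; twelve days of exposure from plating with re-dosing on DIV 5 and 9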). The method in brief: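 Resazurin fluorescence, relative to DMSO, gauges viability after twelve days of exposure that began at plating of rat cortical neurons (1.5 x 10^5 cells/well, 48-well MEA); treatment renewed with full medium exchange on DIV 5 and 9.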

The test system of a further assay is DIO2 (gene 1734). Briefly: CCTE_GLTED_hDIO2: CCTE's human Deiodinase 2 (DIO2) Inhibition Assay, Great Lakes Toxicology and Ecology Division (GLTED) Lab (AID 2284050; active = hit-call score of the fitted dose curve at least 0.9, where 1 is the maximum). The essentials: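 Inhibition is judged by reduced iodide release: uninhibited human DIO2 frees iodide from substrate over 3 h, measured afterward by Sandell-Kolthoff colorimetry. Iodinated chemicals or nitrite, iron and thiocyanate may interfere.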

The next assay deals with DIO3 (gene 1735). Briefly: CCTE_GLTED_hDIO3: CCTE's human Deiodinase 3 (DIO3) Inhibition Assay, Great Lakes Toxicology and Ecology Division (GLTED) Lab (AID 2284055; active = hit-call score of the fitted dose curve at least 0.9, where 1 is the maximum;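 note: potency is for inhibition seen as loss of released iodide signal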). The method in brief: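 Human type 3 deiodinase, expressed via adenovirus system, was exposed to test chemicals for 3 hours in a cell-free format. Released iodide was then determined spectrophotometrically by Sandell-Kolthoff; plates ran in triplicate.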

Each structure is given as a SMILES string. Values joined by “and” are separate entries in the source; they are usually repeats but may differ in a detail not shown here. Equal entries are not always repeated. Inconclusive results are not listed. Some compounds were tested as several samples or in several runs, with calls that do not always agree. Active and inactive are the calls of the source. Rule for the calls, unless noted: active = hit-call score of the fitted dose curve at least 0.9, where 1 is the maximum; inactive = score below 0.9.

Chain of Estrogen receptor (Homo sapiens) (P03372 whole entry, looked up): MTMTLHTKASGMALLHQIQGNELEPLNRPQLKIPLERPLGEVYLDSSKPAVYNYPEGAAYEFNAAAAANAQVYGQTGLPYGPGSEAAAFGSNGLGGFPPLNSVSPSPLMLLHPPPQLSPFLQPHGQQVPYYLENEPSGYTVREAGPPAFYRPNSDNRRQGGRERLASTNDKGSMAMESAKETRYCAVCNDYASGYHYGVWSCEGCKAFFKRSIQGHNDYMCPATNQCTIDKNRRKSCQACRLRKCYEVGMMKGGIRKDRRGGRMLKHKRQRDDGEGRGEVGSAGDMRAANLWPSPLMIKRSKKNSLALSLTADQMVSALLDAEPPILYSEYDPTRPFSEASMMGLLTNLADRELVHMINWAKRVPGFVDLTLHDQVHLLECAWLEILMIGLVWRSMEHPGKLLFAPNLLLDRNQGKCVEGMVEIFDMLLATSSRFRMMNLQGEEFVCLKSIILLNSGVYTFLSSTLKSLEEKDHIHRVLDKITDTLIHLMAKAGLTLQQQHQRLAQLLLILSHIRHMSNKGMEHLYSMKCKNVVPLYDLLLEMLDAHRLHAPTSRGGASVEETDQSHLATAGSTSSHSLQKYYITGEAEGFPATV

As a reminder, the AC50 is the concentration giving half of the maximal activity seen. As for `ClC1=C(Cl)[C@]2(Cl)[C@@H]3[C@H]4C[C@H]([C@@H]5O[C@H]45)[C@@H]3[C@@]1(Cl)C2(Cl)Cl`, the outcome in [1], in [2], in assay [4], in assay [5], in [6] and in [7] was inactive. The call in assay [8], in [9], in assay [10], in assay [11], in assay [12] and in assay [13] was inactive. Moreover, the molecule was called inactive in assay [14]. The AC50 in assay [3] is 1.75 µM (active).

Take `C=CC(=O)NCNC(=O)C=C`: the AC50 in assay [1] is 19.8 µM (active). The outcome in assay [3] was inactive.

With `Clc1ccc(Cl)cc1`, the molecule was classed as inactive in assay [1] and in assay [3].

On to `Cc1ccccc1O`, for which the result in [1] was inactive.

Turning to `CCC(=O)O[C@H]1CC[C@H]2[C@@H]3CCC4=CC(=O)CC[C@]4(C)[C@H]3CC[C@]12C`, the call in assay [1] and in [3] was inactive.

On to `Nc1ccc(-c2ccc(N)cc2)cc1`, for which the call in assay [1], in [3] and in [15] was inactive.

Regarding `NS(=O)(=O)C(F)(F)C(F)(F)C(F)(F)C(F)(F)C(F)(F)C(F)(F)C(F)(F)C(F)(F)F`, the AC50 in assay [2] is 6.65 µM (active); in [5], 4.13 µM (active) and 1.93 µM (active); in assay [9], 23.3 µM (active); in assay [11], 15 µM (active); in [16], 24 µM (active); in assay [14], 22.6 µM (active). Also, the outcome in [2], in [4], in assay [6], in assay [7], in assay [8] and in assay [9] was inactive. The outcome in assay [10], in assay [11], in assay [16], in assay [13] and in assay [14] was inactive.

Regarding `O=C(N[C@H]1CN2CCC1CC2)c1cc2ccoc2cn1`, the outcome in assay [1], in assay [3] and in assay [15] was inactive.

In the case of `O=C(O)C(F)(F)C(F)(F)C(F)(F)C(F)(F)C(F)(F)C(F)(F)C(F)(F)C(F)(F)F`, the figures for the AC50 (in [1]; in the assay with DIO2 (gene 1734)) were 164 µM (active) and 46.1 µM (active), respectively. For the same molecule, the result in assay [3], in assay [4], in assay [6], in [7], in [8] and in [9] was inactive. Moreover, the call in [10], in assay [11], in [13] and in assay [14] was inactive.

`c1cc2ccc3cccc4ccc(c1)c2c34`: the AC50 in [1] was 0.0782 µM (active). Further, the result in assay [2], in assay [3], in assay [4], in [5], in assay [6] and in [7] was inactive. For the same molecule, the molecule was classed as inactive in assay [8], in [9], in assay [10], in assay [11], in assay [16] and in assay [13]. Besides, in [14], the result was inactive.

As to `Cc1cc(-c2ccc(N)c(C)c2)ccc1N`, the call in assay [1] and in [3] was inactive.

Consider `CCCCCCCCCc1ccc(O)cc1`, for which the AC50 in [1] is 146 µM (active); in assay [3], 31.4 µM (active); in the assay with DIO2 (gene 1734) it was 136 µM (active); with DIO3 (gene 1735), 17.4 µM (active). Moreover, the molecule was called inactive in assay [12] and in assay [15].

Turning to `CCCN(CCC)N=O`, the molecule was called inactive in [1], in assay [3], in [12] and in assay [15].

Source of the values: PubChem BioAssay (EPA / NIEHS).
